Results taken from PubChem BioAssay AID1159580 (chemical genetic matrix, 2015).
Several values for one entry are separate records, joined by “and”; a condition that tells them apart may be missing. Identical values can stand only once. About 2,000 (36%) of roughly 5,500 compounds were called active. Another 18% or so got no clear call; they are omitted. No stated cut-off is given here; in the data, active means normalized growth mostly below about 0.91 (no sharp cut-off); inconclusive means no clear call, values can overlap the other calls; inactive means mostly above about 0.92. This is one part of the list.

Assay: chemical genetic growth profiling, strain panel (AID 1159580);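 further: tested at 20 µM; growth read once vehicle control cultures reached saturation at 30 °C; 1 = growth at the plate median or of vehicle wells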
Conditions: S. cerevisiae deletion strains, growth OD

Measured: normalized growth

CC[C@@H](C(=O)[C@@H](C)[C@@H](O)[C@H](C)[C@@H]1O[C@@H]([C@@H](CC)C(=O)O)CC[C@@H]1C)[C@H]1OC2(C=C[C@@H](O)[C@]3(CC[C@@](C)([C@H]4CC[C@](O)(CC)[C@H](C)O4)O3)O2)[C@H](C)C[C@@H]1C (some centres undefined)
0.819 (inactive) and 0.137 (active): locus YJL095W, strain BCK1, stronger effect = lower value
0.934 (inactive) and 0.145 (active): locus YHR030C, strain SLT2, stronger effect = lower value
active: locus YAL021C, strain ccr4, stronger effect = lower value 0.721 | locus YAL026C, strain drs2, stronger effect = lower value 0.14 | locus YAL030W, strain snc1, stronger effect = lower value 0.906 | locus YBL061C, strain skt5, stronger effect = lower value 0.846 | locus YBR009C, strain hhf1, stronger effect = lower value 0.833 | locus YBR021W, strain FUR4, stronger effect = lower value 0.753 | locus YBR023C, strain chs3, stronger effect = lower value 0.839 | locus YBR171W, strain sec66, stronger effect = lower value 0.887 | locus YBR231C, strain swc5, stronger effect = lower value 0.789 | locus YCL011C, strain gbp2, stronger effect = lower value 0.867 | locus YCL016C, strain dcc1, stronger effect = lower value 0.85 | locus YCL069W, strain vba3, stronger effect = lower value 0.892 | locus YCR088W, strain abp1, stronger effect = lower value 0.877 | locus YDL134C, strain PPH21, stronger effect = lower value 0.871 | locus YDL192W, strain arf1, stronger effect = lower value 0.136 | locus YDR069C, strain doa4, stronger effect = lower value 0.872 | locus YDR101C, strain arx1, stronger effect = lower value 0.891 | locus YDR162C, strain NBP2, stronger effect = lower value 0.69 | locus YDR297W, strain sur2, stronger effect = lower value 0.919 | locus YDR318W, strain mcm21, stronger effect = lower value 0.825 | locus YDR388W, stronger effect = lower value 0.668 | locus YDR502C, strain sam2, stronger effect = lower value 0.847 | locus YEL003W, strain gim4, stronger effect = lower value 0.885 | locus YEL037C, strain rad23, stronger effect = lower value 0.901 | locus YFR010W, strain ubp6, stronger effect = lower value 0.84 | locus YGL078C, strain dbp3, stronger effect = lower value 0.917 | locus YGL086W, strain mad1, stronger effect = lower value 0.863 | locus YGL167C, strain pmr1, stronger effect = lower value 0.744 | locus YGL248W, strain PDE1, stronger effect = lower value 0.878 | locus YGL253W, strain hxk2, stronger effect = lower value 0.816 | locus YHR079C, strain IRE1 (second series), stronger effect = lower value 0.837 | locus YHR079C, strain IRE1, stronger effect = lower value 0.164 | locus YHR094C, strain hxt1, stronger effect = lower value 0.877 | locus YHR142W, strain chs7, stronger effect = lower value 0.836 | locus YHR200W, strain rpn10, stronger effect = lower value 0.908 | locus YIL125W, strain kgd1, stronger effect = lower value 0.785 | locus YIR030C, strain dcg1, stronger effect = lower value 0.892 | locus YJL092W, strain hpr5, stronger effect = lower value 0.903 | locus YJL095W, strain BCK1 (second series), stronger effect = lower value 0.875 | locus YJL129C, strain trk1, stronger effect = lower value 0.707 | locus YJL154C, strain vps35, stronger effect = lower value 0.821 | locus YJL164C, strain tpk1, stronger effect = lower value 0.883 | locus YJL168C, strain set2, stronger effect = lower value 0.873
inactive: locus YAL013W, strain DEP1, stronger effect = lower value 1.02 | locus YBR229C, strain ROT2, stronger effect = lower value 0.932 | locus YBR279W, strain paf1, stronger effect = lower value 0.94 | locus YCL029C, strain bik1, stronger effect = lower value 0.911 | locus YCL061C, strain MRC1, stronger effect = lower value 0.923 | locus YDL005C, strain med2, stronger effect = lower value 0.97 | locus YDL035C, strain GPR1, stronger effect = lower value 0.876 | locus YDL040C, strain nat1, stronger effect = lower value 0.944 | locus YDL074C, strain BRE1, stronger effect = lower value 0.963 | locus YDL101C, strain DUN1, stronger effect = lower value 0.943 | locus YDL185W, strain tfp1, stronger effect = lower value 0.988 | locus YDR001C, strain nth1, stronger effect = lower value 0.929 | locus YDR137W, strain rgp1, stronger effect = lower value 0.974 | locus YDR159W, strain sac3, stronger effect = lower value 0.941 | locus YDR195W, strain ref2 1.01 | locus YDR334W, strain swr1, stronger effect = lower value 0.98 | locus YDR335W, strain msn5, stronger effect = lower value 0.927 | locus YDR392W, strain spt3, stronger effect = lower value 1.09 | locus YEL061C, strain CIN8 (second series), stronger effect = lower value 0.948 | locus YEL061C, strain CIN8, stronger effect = lower value 0.982 | locus YER015W, strain faa2, stronger effect = lower value 0.979 | locus YER016W, strain bim1, stronger effect = lower value 0.95 | locus YER110C, stronger effect = lower value 1.01 | locus YER111C, strain swi4, stronger effect = lower value 0.96 | locus YER155C, strain BEM2 (second series), stronger effect = lower value 1.03 | locus YER155C, strain BEM2, stronger effect = lower value 1.03 | locus YER167W, strain BCK2, stronger effect = lower value 0.914 | locus YGL173C, strain kem1, stronger effect = lower value 0.917 | locus YGL227W, strain vid30, stronger effect = lower value 0.943 | locus YGL240W, strain doc1, stronger effect = lower value 1 | locus YGR078C, strain PAC10, stronger effect = lower value 0.986 | locus YGR135W, strain pre9, stronger effect = lower value 0.932 | locus YGR252W, strain gcn5, stronger effect = lower value 0.923 | locus YHR013C, strain ard1, stronger effect = lower value 1.07 | locus YHR027C, strain rpn1, stronger effect = lower value 0.958 | locus YHR129C, strain ARP1, stronger effect = lower value 0.932 | locus YIL066C, strain RNR3, stronger effect = lower value 0.934 | locus YIL073C, strain SPO22, stronger effect = lower value 0.88 | locus YJL115W, strain asf1, stronger effect = lower value 0.985 | locus YJL134W, strain LCB3, stronger effect = lower value 0.949 | locus YJL166W, strain qcr8, stronger effect = lower value 0.926 | locus YJL187C, strain SWE1 (second series), stronger effect = lower value 0.916 | locus YJL187C, strain SWE1, stronger effect = lower value 0.935 | locus YJR043C, strain POL32, stronger effect = lower value 0.968
